Screening results (PubChem)
TDP1 cell noCPT – qHTS for Inhibitors of human tyrosyl-DNA phosphodiesterase 1 (TDP1): qHTS in cells in absence of CPT. DT40 Tdp1-/- hTDP1 cells, no CPT, ATP luminescence, 48 h. 420,000 compounds, 15% hits. Potency, µM (titrated, usually from 46.2 µM), actives largely listed as inhibitors. AID 686978, 2013; note: nearly all actives have a fitted effect of over 55% in size
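Readout: luminescence from CellTiter-Glo after 30 min in the dark at RT. Cells: DT40 Tdp1-/- with stable hTDP1, 400/well. Exposure: compounds alone, ≥48 hr, 37 °C.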
TDP1 cell CPT – DT40-hTDP1 cell growth loss with CPT | chicken DT40 Tdp1-/-;hTDP1 cells + 20 nM CPT, ATP luminescence, 48 h | Potency, µM (titrated, usually from 46.2 µM), actives largely listed as inhibitors | 420,000 compounds, 12% hits | AID 686979; note: nearly all actives have a fitted effect of over 55% in size
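Chicken DT40 Tdp1-/- cells stably complemented with human TDP1 were seeded at 400 cells/well in medium containing 20 nM camptothecin, exposed to pin-transferred compounds, and grown at 37 °C for at least 48 hr. Viability was read as ATP luminescence.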
TDP1 block – inhibitors of human tyrosyl-DNA phosphodiesterase TDP1; Q9NUW8; recombinant TDP1, AlphaScreen DNA substrate cleavage; Potency, µM (titrated, usually from 130 µM), hits mostly inhibitors; 350,000 compounds, 0.28% hits; AID 485290; note: nearly all actives have a fitted effect of over 40% in size
Target sequence (Q9NUW8 whole entry, looked up): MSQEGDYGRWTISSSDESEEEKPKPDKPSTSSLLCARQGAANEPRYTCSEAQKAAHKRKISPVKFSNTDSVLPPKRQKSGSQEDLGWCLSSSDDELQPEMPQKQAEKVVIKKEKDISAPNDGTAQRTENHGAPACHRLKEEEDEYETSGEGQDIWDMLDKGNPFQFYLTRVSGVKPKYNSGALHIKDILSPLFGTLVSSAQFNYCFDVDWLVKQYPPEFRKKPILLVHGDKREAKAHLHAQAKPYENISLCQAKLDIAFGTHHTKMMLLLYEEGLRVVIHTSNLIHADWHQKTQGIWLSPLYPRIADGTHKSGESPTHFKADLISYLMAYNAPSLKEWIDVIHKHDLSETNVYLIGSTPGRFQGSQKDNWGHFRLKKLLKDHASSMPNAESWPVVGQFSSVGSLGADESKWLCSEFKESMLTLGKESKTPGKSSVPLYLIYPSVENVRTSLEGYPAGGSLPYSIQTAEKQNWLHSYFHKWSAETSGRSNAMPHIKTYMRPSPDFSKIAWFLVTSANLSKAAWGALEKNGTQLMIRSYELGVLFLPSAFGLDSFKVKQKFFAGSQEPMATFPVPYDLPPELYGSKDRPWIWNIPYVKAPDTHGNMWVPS
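Compounds were preincubated with Tdp1 (1 nM final) for 15 min at room temperature before substrate (15 nM final) started a 5 min reaction; beads (10 ug/ml final) were then added for 10 min before AlphaScreen detection.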
IL1B secr inh – blocks inflammasome-driven IL-1 beta release | THP-1 LPS/ATP IL-1B secretion, AlphaLISA, 16 h; hits give low values | activity change, % at 57.5 µM | 360,000 compounds, 4.7% hits; in the data active = activity change below about -50%; inconclusive = mostly about -30% to -49%
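Secreted IL-1B measured by AlphaLISA bead assay after 16 h compound exposure of THP-1 cells; compounds (final up to 57.5 uM) added 1 h before LPS (250 ng/mL) and ATP (1.25 mM) stimulation; lower signal means less secretion.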
TGFb inhibitor – blocks TGF-b signaling; HepG2 CAGA-GFP TGF-b/SMAD3 reporter, GFP fluorescence, 18 h; TGF-beta stimulated, 500 pg/mL final; Potency, µM (top dose mostly 46.1 µM), hits mostly inhibitors; 410,000 compounds, 1.2% hits; AID 588855; note: nearly all actives have a fitted effect of over 65% in size
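TGF-beta reporter screen: HEPG2 CAGA-GFP, 1% FBS, 500 pg/mL TGF-beta final, 18 h; per-cell GFP summed per well; curves fitted and categorized by class.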
HepG2 viability – HepG2 cytotoxicity, counter-screen for TGF-b inhibitors. 410,000 compounds, 0.76% hits. HepG2 CAGA-GFP viability, ATP luminescence, 18 h. Potency, µM (titrated, usually from 46.1 µM), actives largely listed as cytotoxic
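CellTiter-Glo luminescence gave cytotoxicity after 18 hours at 37 degrees C. The cells were HepG2 CAGA-GFP in 1% FBS DMEM, stimulated with 500 pg/mL TGF-beta after compound addition. %Activity was normalised to no-cell wells (complete cell-killing) and DMSO (no toxicity), and curves were fitted and classified.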
Hits are given with their value; . = inactive; ? = inconclusive; / = no result given; [ ] = dose if it differs, or a comment. Compounds with a hit are over-represented: about 19% of the library has one in this group of screens. Unless noted, calls come from the whole dose curve; as a rule, active = well fitted curve in the direction sought with a large enough effect; inconclusive = small, poorly fitted or top-dose-only effect, or another doubt; inactive = no such curve, though single readings can be large; an effect the other way counts as inactive or inconclusive.

SMILES | TDP1 cell noCPT | TDP1 cell CPT | TDP1 block | IL1B secr inh | TGFb inhibitor | HepG2 viability
COc1ccc(COC(=O)C2=C(C)NC(=O)NC2c2ccccc2)cc1 (stereo not drawn) | . | . | . | . | . | .
CCCN(C(=O)c1cc2c(=O)n(CC)c3ccccc3c2s1)c1ccccc1F | 6.5µM | 8.2µM | . | / | . | .
COc1cc(-c2nc3oc4ccccc4c(=O)c3c(=O)n2Cc2ccco2)cc(OC)c1OC | 21µM | 18µM | . | ? | . | .
CC1=C(C(=O)Nc2ccccc2C)C(c2ccccn2)n2nc(SCc3ccccc3F)nc2N1 (stereo not drawn) | 10µM | 6.5µM | . | / | ? | .
COc1ccc(OC)c(CCNC(=O)Cn2cccc2C(=O)c2ccccc2C)c1 | 8.2µM | ? | . | . | . | .
Cc1cc(NC(=O)COc2ccc3c(C)c(C)c(=O)oc3c2)no1 | . | . | / | . | . | .
CCn1c(SCC(N)=O)nc2cc(S(=O)(=O)N3CCOCC3)ccc21 | . | . | . | . | . | .
CSc1ccccc1OCc1cc(C(=O)N2CCc3[nH]cnc3C2c2ccccn2)no1 (stereo not drawn) | 2.91µM | . | . | . | . | .
Cc1ccc(S(=O)(=O)N2CCCCC2)cc1C(=O)NC1CCCCC1 | ? | . | / | . | . | .
Nc1c(S(=O)(=O)c2cccs2)c2nc3ccccc3nc2n1CCc1ccccc1 | / | / | . | / | / | /
CCN(Cc1ccccc1)C(=O)Cn1c(=O)n(-c2ccc(Cl)cc2)c(=O)c2c(C)c(C)sc21 | 18µM | 3.7µM | . | / | . | .
CN(C)C(=S)N=Nc1[nH]c2ccccc2c1O | 0.52µM | 0.58µM | . | . | 2.8µM | .
COC(=O)CSc1nnc(CCc2ccccc2)n1C | . | . | . | . | . | .
Cc1ccc2nc(Nc3ccc(F)cc3)c3nncn3c2c1 | . | . | / | . | . | .
COCCCNC(=O)CCc1c(C)nc2cc(-c3ccc(Cl)cc3)nn2c1C | ? | 18µM | . | / | . | .
CNC[C@H](O)[C@@H](O)[C@H](O)[C@H](O)CO | . | . | / | / | / | /
O=C(Cn1cnc([N+](=O)[O-])n1)N/N=C/c1ccc(O)cc1O | 12µM | ? | . | . | . | .
Cc1c(C)n(-c2ccc(Cl)cc2)c2ncnc(N)c12 | ? | ? | . | . | . | .
CCOCCCNC(=O)CCCn1nc(C)n2c(cc3sccc32)c1=O | . | . | . | . | . | .
COc1ccc(O)c(C(=O)N2CCC3(CC2)c2ccccc2[C@@H](NC(=O)c2ccccn2)[C@@H]3OC)c1 | . | .[9.04 µM] | / | / | / | /
CC(NC(=O)/C=C/c1cnc2ccccc2n1)C12CC3CC(CC(C3)C1)C2 (stereo not drawn) | 18µM | ? | . | . | ? | .
CC1CN=C2C(C(=O)Nc3ccccc3)=C(O)CC(c3ccccc3)N21 (stereo not drawn) | 23.1µM | ? | . | . | . | .
COc1c2c(c(C(=O)/C=C/C(C)=C/c3ccccc3)c3c1OCO3)CCN(C)C2 | .[9.04 µM] | .[9.04 µM] | . | / | / | /
Cc1cc(C)nc(NC(=O)c2ccc(C)c([N+](=O)[O-])c2)n1 | . | . | . | . | . | .
O=C(c1ccc(S(=O)(=O)NCC2CCCO2)cc1)N1CCc2ccccc21 (stereo not drawn) | 21µM | 21µM | . | . | . | .
SMILES | TDP1 cell noCPT | TDP1 cell CPT | TDP1 block | IL1B secr inh | TGFb inhibitor | HepG2 viability
CCOC(=O)c1c(NC(=O)COc2ccccc2)sc(C(C)=O)c1C | / | / | . | / | . | .
Cc1cc(=O)n2[nH]c(N)c(N=Nc3ccccc3F)c2n1 | 16µM | ? | . | . | . | .
CN(Cc1cnn(-c2ccccc2)c1)C(=O)c1ccc(S(=O)(=O)NCc2ccco2)cc1 | ? | . | / | . | . | .
Cc1cccc(NCCC(=O)c2ccc(Br)cc2)c1 | 23µM | 23µM | . | . | . | .
CCOc1ccc(CCNC(=O)c2cn(CC)c3ccc(S(=O)(=O)N4CCCCCC4)cc3c2=O)cc1OCC | 18µM | ? | . | / | . | .
Cc1ccc(OCC(=O)NNc2c3ccccc3nc3ccccc23)cc1 | 16µM | ? | . | . | . | .
Cc1ccc(NC(=O)/C(=C\c2ccc([N+](=O)[O-])cc2)NC(=O)c2ccccc2)cc1 | ? | ? | . | . | . | .
Cc1ccc(NC(=O)NCc2cccn2Cc2ccccc2)c(C)c1 | . | . | . | / | . | .
CCOC(=O)c1ccc(NC(=O)COCc2cc(-c3ccc4c(c3)OCO4)on2)cc1 | . | . | . | / | . | .
Cc1ccc(NS(=O)(=O)c2cc(NC(=O)c3cc4c(s3)CCCC4)ccc2C)c(C)c1 | ? | ? | . | . | . | .
COc1ccc(/C=N/NC(=O)c2cccnc2)cc1 | . | . | / | . | . | .
COc1ccc(C(=O)NCC(=O)NCc2ccncc2)cc1 | . | . | . | . | . | .
CN1CCN(S(=O)(=O)c2cnccc2N2CCN(c3cccc(Cl)c3)CC2)CC1 | 18.4µM | 18.4µM | . | -50.5 | . | .
COc1cccc(CN(C)C(=O)CN2C(=O)NC(c3ccccc3)(c3ccccc3)C2=O)c1OC | ? | ? | . | . | . | .
O=C(Nc1cccc(Cl)c1)c1nc[nH]c1C(=O)N1CCN(c2ccccc2)CC1 | . | . | . | . | . | .
CC(C)CN1C(=O)C(=Nc2cccnc2)c2ccccc21 | 4.6µM | 3.7µM | . | . | . | .
COc1ccc(C(=O)N2CCC3(CCCN(C(=O)Nc4cccc(C#N)c4)C3)CC2)cc1 | ? | . | / | / | / | /
O=c1[nH]c(Cc2ccc(F)cc2)nc2scc(-c3ccc(F)cc3)c12 | 26µM | 13µM | . | . | ? | .
COc1cccc(C(c2nnnn2C2CCCCC2)N2CCN(C/C=C/c3ccccc3)CC2)c1OC (stereo not drawn) | 13µM | 16.4µM | / | / | ? | .
COc1cccc(/C=N/n2c(-c3ccco3)nc3ccccc3c2=O)c1 | 18µM | ? | . | . | . | .
O=C(Nc1ccc(OC(F)(F)F)cc1)c1ccc2nccnc2c1 | ? | . | . | . | . | .
CCOc1cccc(C=Nc2cc(C)cc(C)c2O)c1O | ? | 14.6µM | . | . | . | .
CCCn1c(=O)c2sccc2n2c(CCCC(=O)Nc3ccc(C)c(F)c3)nnc12 | 23µM | ? | . | / | . | .
Cc1sc2ncn(CC(=O)NCCCN3CC(C)CC(C)C3)c(=O)c2c1S(=O)(=O)N1CC(C)CC(C)C1 (stereo not drawn) | ? | 18µM | . | . | . | .
Cc1cc(NCCO)nc(-n2nc(C)cc2C)n1 | . | . | . | . | . | .
